Data reported in PubChem BioAssay (NCI).
Compounds without any hit were thinned out: in the full panel of roughly 79,000, 15% have a hit. Active and inactive are the calls of the source. Cut-off read from the data, not from the text of the source: active = growth inhibition above about 70%; inactive = the rest.

Experiments:
[1] = NCI Yeast Anticancer Drug Screen. Data for the wt1 strain (AID 149);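 note: 0% = growth of vehicle-treated wt1 cultures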; conditions: S. cerevisiae wt1 strain (SPY 50644) growth inhibition, active compounds read high
Method in brief: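 Readout: yeast growth inhibition, normalised to vehicle controls, in the wt1 strain exposed to test compounds.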

[2] = NCI Yeast Anticancer Drug Screen. Data for the rad50EPP+ strain (AID 151);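 note: 0% = growth of vehicle-treated control cultures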; conditions: S. cerevisiae rad50 mutant strain, active compounds read high
Method in brief: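 Compounds were applied to the rad50EPP+ yeast strain, which bears a defined DNA repair alteration, and growth inhibition was determined relative to vehicle-treated cultures.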

[3] = NCI Yeast Anticancer Drug Screen. Data for the mgt1 strain (AID 153); conditions: S. cerevisiae mgt1 mutant growth inhibition, active compounds read high
Method in brief: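 Strain: mgt1 yeast, one of a set carrying defined DNA damage repair or cell cycle control alterations. Compound-treated growth compared with vehicle.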

[4] = NCI Yeast Anticancer Drug Screen. Data for the rad50 strain (AID 155);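 note: 0% = growth of vehicle-only cultures of the same strain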; conditions: S. cerevisiae rad50 strain growth inhibition, active compounds read high
Method in brief: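 Compounds were tested on a yeast strain with an engineered DNA damage repair alteration; the reported value is growth inhibition normalised to vehicle treatment.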

[5] = NCI Yeast Anticancer Drug Screen. Data for the mec2-1 strain (AID 157); conditions: S. cerevisiae mec2-1 strain, active compounds read high
Method in brief: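 Strain: mec2-1 (DNA repair/cell cycle alteration). Compound exposure, then growth measured; inhibition expressed relative to vehicle.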

[6] = NCI Yeast Anticancer Drug Screen. Data for the rad14 strain (AID 159);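 note: 0% = growth of vehicle-treated control cultures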; conditions: S. cerevisiae rad14 strain growth inhibition, active compounds read high
Method in brief: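 Compound-treated yeast with a defined DNA-repair lesion; growth inhibition normalised to vehicle-treated cultures.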

[7] = NCI Yeast Anticancer Drug Screen. Data for the sgs1 mgt1 strain (AID 161);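 note: 0% = growth of cultures given vehicle only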; conditions: S. cerevisiae sgs1 mgt1 strain, active compounds read high
Method in brief: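 Test agents were incubated with a DNA-repair-mutant yeast strain. Growth was then read and compared against vehicle-treated controls.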

[8] = NCI Yeast Anticancer Drug Screen. Data for the CLN2oe strain (AID 163);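 note: 0% = growth of vehicle-only control cultures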; conditions: S. cerevisiae CLN2oe strain, active compounds read high
Method in brief: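 Growth of a genetically modified yeast strain is measured after compound exposure and compared with cultures given vehicle alone.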

[9] = NCI Yeast Anticancer Drug Screen. Data for the cln2 rad14 strain (AID 165);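 note: 0% = growth equal to vehicle treated cultures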; conditions: S. cerevisiae cln2 rad14 strain, active compounds read high
Method in brief: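 Compounds are applied to the cln2 rad14 yeast strain, and growth is then compared with that of vehicle-treated cultures to give inhibition.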

[10] = NCI Yeast Anticancer Drug Screen. Data for the bub3 strain (AID 167); conditions: S. cerevisiae bub3 mutant strain, active compounds read high
Method in brief: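 Growth of a checkpoint-deficient yeast mutant is measured after compound exposure. Values represent inhibition relative to vehicle.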

[11] = NCI Yeast Anticancer Drug Screen. Data for the wt2 strain (AID 169);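 note: 0% = growth of vehicle-treated yeast cultures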; conditions: S. cerevisiae wt2 strain growth inhibition, active compounds read high
Method in brief: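 This strain belongs to a panel of yeast strains with defined genetic alterations in DNA damage repair or cell cycle control. Compounds are applied, and growth inhibition is measured against vehicle-treated cultures.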

[12] = NCI Yeast Anticancer Drug Screen. Data for the mlh1 strain (AID 171);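 note: 0% = growth of vehicle-treated control cultures of the same strain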; conditions: S. cerevisiae mlh1 strain growth inhibition, active compounds read high
Method in brief: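 Growth of the mutant yeast strain after compound exposure, expressed as inhibition relative to vehicle-only controls.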

[13] = NCI Yeast Anticancer Drug Screen. Data for the sgs1 strain (AID 173);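 note: 0% = growth of vehicle-only control cultures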; conditions: S. cerevisiae sgs1 mutant, active compounds read high
Method in brief: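 Growth of a yeast strain bearing a defined genetic alteration is measured after compound treatment. Inhibition is expressed relative to vehicle-only controls.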

[14] = NCI Yeast Anticancer Drug Screen. Data for the mlh1 rad18 strain (AID 175); conditions: S. cerevisiae mlh1 rad18 strain growth inhibition, active compounds read high
Method in brief: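 Read-out is yeast growth inhibition, calculated against vehicle-only controls. The compound was applied to a strain engineered with DNA damage repair alterations.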

[15] = NCI Yeast Anticancer Drug Screen. Data for the rad18 strain (AID 177); conditions: S. cerevisiae rad18 mutant growth inhibition, active compounds read high
Method in brief: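 Growth of the mutant yeast strain after compound exposure, normalised to vehicle-only cultures.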

[16] = at 5.0 µM (retest, dose inferred, filed as 0.5)
[17] = at 50.0 µM (retest, dose inferred, filed as 5.0)

Measured: growth inhibition

c1ccc2cc(OCC3CO3)c(OCC3CO3)cc2c1 (stereo unspecified)
active: [2]; at 100.0 µM 81% | [4]; [17] 91% | [4]; at 100.0 µM 83% | [6]; at 100.0 µM 82% | [7]; [16] 76% | [7]; [17] 93% | [7]; at 50.0 µM 76.8% | [13]; at 11.0 µM 70% | [13]; at 33.0 µM 82% | [13]; at 100.0 µM 84% | [14]; [16] 84% | [14]; [17] 96% | [14]; at 50.0 µM 81.7% | [15]; at 33.0 µM 86% | [15]; at 100.0 µM 92%
inactive: [1]; at 1.2 µM -21% | [1]; at 3.7 µM -21% | [1]; at 11.0 µM -24% | [1]; at 33.0 µM -16% | [1]; at 100.0 µM -2% | [2]; at 1.2 µM -21% | [2]; at 3.7 µM -4% | [2]; at 11.0 µM 22% | [2]; at 33.0 µM 59% | [3]; at 1.2 µM -43% | [3]; at 3.7 µM -25% | [3]; at 11.0 µM -4% | [3]; at 33.0 µM -21% | [3]; at 100.0 µM 11% | [4]; at 1.2 µM -26% | [4]; at 3.7 µM -21% | [4]; [16] 56% | [4]; at 11.0 µM 3% | [4]; at 33.0 µM 59% | [4]; at 50.0 µM 57.1% | [5]; at 1.2 µM -29% | [5]; at 3.7 µM -18% | [5]; [16] 27% | [5]; at 11.0 µM -29% | [5]; at 33.0 µM 1% | [5]; [17] 67% | [5]; at 50.0 µM 58.8% | [5]; at 100.0 µM 64% | [6]; at 1.2 µM -21% | [6]; at 3.7 µM -8% | [6]; at 11.0 µM 1% | [6]; at 33.0 µM 35% | [8]; at 1.2 µM -10% | [8]; at 3.7 µM -2% | [8]; at 11.0 µM -11% | [8]; at 33.0 µM -6% | [8]; at 100.0 µM 35% | [9]; [16] 14% | [9]; [17] 63% | [9]; at 50.0 µM 60.7% | [10]; at 1.2 µM -22% | [10]; at 3.7 µM -26% | [10]; [16] 19% | [10]; at 11.0 µM -24% | [10]; at 33.0 µM -22% | [10]; [17] 29% | [10]; at 50.0 µM -7.95% | [10]; at 100.0 µM 0% | [11]; at 1.2 µM -38% | [11]; at 3.7 µM -33% | [11]; at 11.0 µM -37% | [11]; at 33.0 µM -19% | [11]; at 100.0 µM 0% | [12]; at 1.2 µM -37% | [12]; at 3.7 µM -32% | [12]; at 11.0 µM -33% | [12]; at 33.0 µM -26% | [12]; at 100.0 µM 14% | [13]; at 1.2 µM -2% | [13]; at 3.7 µM 37% | [15]; at 1.2 µM -8% | [15]; at 3.7 µM 33% | [15]; at 11.0 µM 69%

Nc1ccc2cc(Br)c3ccccc3c2c1
active: [1]; at 100.0 µM 75% | [4]; at 50.0 µM 86.2% | [5]; at 50.0 µM 73.7% | [7]; at 50.0 µM 88.5% | [10]; at 50.0 µM 71.5% | [11]; at 100.0 µM 80% | [14]; at 50.0 µM 90.3%
inactive: [1]; at 1.2 µM 0% | [1]; at 3.7 µM 1% | [1]; at 11.0 µM -2% | [1]; at 33.0 µM -2% | [2]; at 1.2 µM 3% | [2]; at 3.7 µM 5% | [2]; at 11.0 µM 22% | [2]; at 33.0 µM 39% | [2]; at 100.0 µM 26% | [3]; at 1.2 µM -1% | [3]; at 3.7 µM -3% | [3]; at 11.0 µM -1% | [3]; at 33.0 µM -1% | [3]; at 100.0 µM -3% | [4]; at 1.2 µM 0% | [4]; at 3.7 µM 1% | [4]; [16] 5% | [4]; at 11.0 µM 1% | [4]; at 33.0 µM 16% | [4]; [17] 41% | [4]; at 100.0 µM 20% | [5]; at 1.2 µM -3% | [5]; at 3.7 µM -1% | [5]; [16] -18% | [5]; at 11.0 µM 0% | [5]; at 33.0 µM 3% | [5]; [17] 6% | [5]; at 100.0 µM 6% | [6]; at 1.2 µM -1% | [6]; at 3.7 µM 0% | [6]; at 11.0 µM 4% | [6]; at 33.0 µM 8% | [6]; at 100.0 µM 21% | [7]; [16] 13% | [7]; [17] 50% | [8]; at 1.2 µM -2% | [8]; at 3.7 µM -19% | [8]; at 11.0 µM -1% | [8]; at 33.0 µM -4% | [8]; at 100.0 µM -16% | [9]; [16] 15% | [9]; [17] 18% | [9]; at 50.0 µM 40.1% | [10]; at 1.2 µM 0% | [10]; at 3.7 µM 2% | [10]; [16] 10% | [10]; at 11.0 µM 2% | [10]; at 33.0 µM -1% | [10]; [17] 31% | [10]; at 100.0 µM -6% | [11]; at 1.2 µM -1% | [11]; at 3.7 µM 0% | [11]; at 11.0 µM -3% | [11]; at 33.0 µM 2% | [12]; at 1.2 µM -1% | [12]; at 3.7 µM -1% | [12]; at 11.0 µM -1% | [12]; at 33.0 µM 1% | [12]; at 100.0 µM 2% | [13]; at 1.2 µM -2% | [13]; at 3.7 µM -2% | [13]; at 11.0 µM -1% | [13]; at 33.0 µM 4% | [13]; at 100.0 µM 9% | [14]; [16] 28% | [14]; [17] 65% | [15]; at 1.2 µM -3% | [15]; at 3.7 µM -2% | [15]; at 11.0 µM -4% | [15]; at 33.0 µM -1% | [15]; at 100.0 µM -5%

Cc1ccc(N(C=O)c2c([N+](=O)[O-])cc([N+](=O)[O-])c3c2=[N+]([O-])CN=3)cc1
inactive: [1]; at 1.2 µM 3% | [1]; at 3.7 µM 23% | [1]; at 11.0 µM 20% | [2]; at 1.2 µM 35% | [2]; at 3.7 µM 51% | [3]; at 1.2 µM 10% | [3]; at 3.7 µM -1% | [3]; at 11.0 µM 52% | [4]; at 1.2 µM 9% | [4]; at 3.7 µM 18% | [4]; [16] 13% | [4]; at 11.0 µM 25% | [5]; at 1.2 µM 8% | [5]; at 3.7 µM 19% | [5]; [16] 6% | [5]; at 11.0 µM 32% | [5]; at 50.0 µM 27.6%
active: [1]; at 33.0 µM 89% | [1]; at 100.0 µM 98% | [2]; at 11.0 µM 84% | [2]; at 33.0 µM 95% | [2]; at 100.0 µM 97% | [3]; at 33.0 µM 96% | [3]; at 100.0 µM 98% | [4]; at 33.0 µM 92% | [4]; [17] 83% | [4]; at 50.0 µM 71.5% | [4]; at 100.0 µM 98% | [5]; at 33.0 µM 95% | [5]; [17] 91%
